PubChem BioAssay AID1159580 (chemical genetic matrix, 2015)
Out of some 5,500 compounds screened, about 2,000 (36%) were called active. Not shown: some 18% with an inconclusive outcome. Rule as the data show it: active = normalized growth mostly below about 0.91 (no sharp cut-off); inconclusive = no clear call, values can overlap the other calls; inactive = mostly above about 0.92. The list shows a part of the results.

Assay: chemical genetic growth profiling, strain panel (AID 1159580);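 also: tested at 20 µM; growth read once vehicle control cultures reached saturation at 30 °C; 1 = growth at the plate median or of vehicle wells; lower values mean less growth of the strain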
Conditions: growth OD

Measured: normalized growth

CCCCC(=O)O[C@]1(C(=O)CO)[C@@H](C)CC2C3CCC4=CC(=O)C=C[C@]4(C)[C@@]3(F)C(O)C[C@@]21C (some centres undefined)
inactive: S. cerevisiae deletion strains, locus YKL009W, strain mrt4, stronger effect = lower value 0.969 | S. cerevisiae deletion strains, locus YKL068W, stronger effect = lower value 0.991 | S. cerevisiae deletion strains, locus YKL085W, strain MDH1 (second series), stronger effect = lower value 0.987 | S. cerevisiae deletion strains, locus YKL085W, strain MDH1, stronger effect = lower value 0.987 | S. cerevisiae deletion strains, locus YKL160W, strain elf1, stronger effect = lower value 0.958 | S. cerevisiae deletion strains, locus YKL190W, strain CNB1, stronger effect = lower value 0.999 | S. cerevisiae deletion strains, locus YKR001C, strain vps1, stronger effect = lower value 0.972 | S. cerevisiae deletion strains, locus YKR026C, strain gcn3, stronger effect = lower value 0.97 | S. cerevisiae deletion strains, locus YKR091W, strain srl3, stronger effect = lower value 0.986 | S. cerevisiae deletion strains, locus YLL001W, strain dnm1, stronger effect = lower value 0.919 | S. cerevisiae deletion strains, locus YLL026W, stronger effect = lower value 0.964 | S. cerevisiae deletion strains, locus YLL041C, strain sdh2, stronger effect = lower value 0.991 | S. cerevisiae deletion strains, locus YLR027C, strain aat2, stronger effect = lower value 0.977 | S. cerevisiae deletion strains, locus YLR039C, strain RIC1, stronger effect = lower value 1.07 | S. cerevisiae deletion strains, locus YLR058C, strain SHM2, stronger effect = lower value 0.95 | S. cerevisiae deletion strains, locus YLR102C, strain apc9, stronger effect = lower value 1 | S. cerevisiae deletion strains, locus YLR113W, strain HOG1, stronger effect = lower value 0.956 | S. cerevisiae deletion strains, locus YLR221C, strain rsa3, stronger effect = lower value 0.993 | S. cerevisiae deletion strains, locus YLR258W, strain gsy2, stronger effect = lower value 0.99 | S. cerevisiae deletion strains, locus YLR262C, strain YPT6 (second series), stronger effect = lower value 0.948 | S. cerevisiae deletion strains, locus YLR262C, strain YPT6, stronger effect = lower value 1.01 | S. cerevisiae deletion strains, locus YLR268W, strain sec22, stronger effect = lower value 0.96 | S. cerevisiae deletion strains, locus YLR320W, strain mms22, stronger effect = lower value 0.996 | S. cerevisiae deletion strains, locus YLR330W, strain CHS5, stronger effect = lower value 0.99 | S. cerevisiae deletion strains, locus YLR342W, strain FKS1 (second series), stronger effect = lower value 1 | S. cerevisiae deletion strains, locus YLR342W, strain FKS1, stronger effect = lower value 0.973 | S. cerevisiae deletion strains, locus YLR357W, strain rsc2, stronger effect = lower value 1 | S. cerevisiae deletion strains, locus YLR370C, strain arc18, stronger effect = lower value 0.977 | S. cerevisiae deletion strains, locus YLR371W, strain rom2, stronger effect = lower value 0.984 | S. cerevisiae deletion strains, locus YLR384C, strain iki3, stronger effect = lower value 0.963 | S. cerevisiae deletion strains, locus YLR418C, strain cdc73, stronger effect = lower value 0.973 | S. cerevisiae deletion strains, locus YML016C, strain PPZ1, stronger effect = lower value 0.987 | S. cerevisiae deletion strains, locus YML032C, strain rad52, stronger effect = lower value 1 | S. cerevisiae deletion strains, locus YML120C, strain ndi1, stronger effect = lower value 0.998 | S. cerevisiae deletion strains, locus YML124C, strain tub3, stronger effect = lower value 1.01 | S. cerevisiae deletion strains, locus YMR058W, strain fet3, stronger effect = lower value 0.981 | S. cerevisiae deletion strains, locus YMR078C, strain ctf18, stronger effect = lower value 0.98 | S. cerevisiae deletion strains, locus YMR125W, strain sto1, stronger effect = lower value 0.99 | S. cerevisiae deletion strains, locus YMR129W, stronger effect = lower value 0.988 | S. cerevisiae deletion strains, locus YMR205C, strain PFK2, stronger effect = lower value 0.984 | S. cerevisiae deletion strains, locus YMR223W, strain ubp8, stronger effect = lower value 0.974 | S. cerevisiae deletion strains, locus YMR231W, strain pep5, stronger effect = lower value 0.979 | S. cerevisiae deletion strains, locus YMR307W, strain GAS1, stronger effect = lower value 0.968 | S. cerevisiae deletion strains, locus YNL067W, strain RPL9B, stronger effect = lower value 0.964 | S. cerevisiae deletion strains, locus YNL071W, strain lat1, stronger effect = lower value 0.918 | S. cerevisiae deletion strains, locus YNL128W, strain TEP1, stronger effect = lower value 0.968 | S. cerevisiae deletion strains, locus YNL153C, strain GIM3, stronger effect = lower value 0.923 | S. cerevisiae deletion strains, locus YNL183C, strain NPR1, stronger effect = lower value 0.933 | S. cerevisiae deletion strains, locus YNL209W, strain ssb2, stronger effect = lower value 0.975 | S. cerevisiae deletion strains, locus YNL233W, strain BNI4, stronger effect = lower value 0.963 | S. cerevisiae deletion strains, locus YNL248C, strain rpa49, stronger effect = lower value 0.967 | S. cerevisiae deletion strains, locus YNL250W, strain rad50, stronger effect = lower value 0.978 | S. cerevisiae deletion strains, locus YNL271C, strain bni1, stronger effect = lower value 0.971 | S. cerevisiae deletion strains, locus YNL298W, strain CLA4, stronger effect = lower value 0.977 | S. cerevisiae deletion strains, locus YNL307C, strain MCK1, stronger effect = lower value 0.979 | S. cerevisiae deletion strains, locus YNL322C, strain KRE1 (second series), stronger effect = lower value 0.954 | S. cerevisiae deletion strains, locus YNR049C, strain mso1, stronger effect = lower value 0.983 | S. cerevisiae deletion strains, locus YNR052C, strain pop2, stronger effect = lower value 0.979 | S. cerevisiae deletion strains, locus YOL006C, strain TOP1, stronger effect = lower value 0.98 | S. cerevisiae deletion strains, locus YOL012C, strain htz1 1.06 | S. cerevisiae deletion strains, locus YOL147C, strain pex11, stronger effect = lower value 0.989 | S. cerevisiae deletion strains, locus YOR001W, strain rrp6, stronger effect = lower value 0.938 | S. cerevisiae deletion strains, locus YOR061W, strain CKA2, stronger effect = lower value 0.987 | S. cerevisiae deletion strains, locus YOR069W, strain VPS5, stronger effect = lower value 0.989 | S. cerevisiae deletion strains, locus YOR070C, strain gyp1, stronger effect = lower value 0.986 | S. cerevisiae deletion strains, locus YOR080W, strain dia2, stronger effect = lower value 0.965 | S. cerevisiae deletion strains, locus YOR083W, strain WHI5, stronger effect = lower value 0.956 | S. cerevisiae deletion strains, locus YOR106W, strain vam3, stronger effect = lower value 0.929 | S. cerevisiae deletion strains, locus YOR136W, strain idh2, stronger effect = lower value 0.979 | S. cerevisiae deletion strains, locus YOR144C, strain elg1, stronger effect = lower value 0.994 | S. cerevisiae deletion strains, locus YOR184W, strain ser1, stronger effect = lower value 0.984 | S. cerevisiae deletion strains, locus YOR231W, strain MKK1, stronger effect = lower value 0.976 | S. cerevisiae deletion strains, locus YOR265W, strain rbl2, stronger effect = lower value 0.981 | S. cerevisiae deletion strains, locus YOR270C, strain vph1, stronger effect = lower value 0.88 | S. cerevisiae deletion strains, locus YOR290C, strain snf2, stronger effect = lower value 1.01 | S. cerevisiae deletion strains, locus YOR316C, strain cot1, stronger effect = lower value 0.988 | S. cerevisiae deletion strains, locus YPL051W, strain arl3, stronger effect = lower value 0.993 | S. cerevisiae deletion strains, locus YPL055C, strain LGE1, stronger effect = lower value 0.975 | S. cerevisiae deletion strains, locus YPL078C, strain atp4, stronger effect = lower value 0.927 | S. cerevisiae deletion strains, locus YPL106C, strain sse1, stronger effect = lower value 1.01 | S. cerevisiae deletion strains, locus YPL240C, strain hsp82, stronger effect = lower value 0.967 | S. cerevisiae deletion strains, locus YPL241C, strain CIN2, stronger effect = lower value 1 | S. cerevisiae deletion strains, locus YPL256C, strain CLN2, stronger effect = lower value 0.973 | S. cerevisiae deletion strains, locus YPR119W, strain clb2, stronger effect = lower value 0.993 | S. cerevisiae deletion strains, locus YPR141C, strain kar3, stronger effect = lower value 0.968 | S. cerevisiae deletion strains, locus YPR163C, strain tif3, stronger effect = lower value 0.985 | S. cerevisiae deletion strains, locus YPR167C, strain met16, stronger effect = lower value 0.984 | S. cerevisiae deletion strains, strain wtn01, stronger effect = lower value 0.992 | S. cerevisiae strains, strain wild type, stronger effect = lower value 0.985
